# Screening data deposited in PubChem BioAssay by National Center for Advancing Translational Sciences (NCATS).
# VP16 counter = inhibits Gal4-VP16 luciferase reporter, ROR gamma counter-screen. Drosophila S2 Gal4-VP16 UAS-luciferase, luminescence, 20 h. actives 3.5% (n = 310,000). Potency, µM (top dose mostly 53.6 µM), for inactives: at the top dose activity, negative = inhibition, usual class: inhibitors. AID 2546;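 further: Gal4-VP16 expression switched on by copper sulfate through the metallothionein promoter; on the % scale 0 is the no-effect control and ±100 the full control effect; nearly all actives have a fitted effect of over 50% in size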
# KB-3-1 cytotox = kills parental KB-3-1 adenocarcinoma cells; actives 1.4% (n = 400,000); Potency, µM (titrated, usually from 46.1 µM), actives largely listed as cytotoxic; KB-3-1 viability, CellTiter-Glo ATP luminescence, 72 h; further: on the % scale 0 is the no-effect control and ±100 the full control effect; nearly all actives have a fitted effect of over 60% in size
#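 Viability of parental KB-3-1 cells, measured by CellTiter-Glo luminescence, followed a 72 h incubation at 37 °C with pinned compounds in phenol-red-free DMEM containing 10% FBS.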
# SW480 rerep = DNA re-replication induction in SW480 cells; SW480 DNA re-replication, Hoechst DNA content imaging, 48 h; Potency, µM (doses to about 46.1 µM), inactives show at the top dose re-replication activation, usual class: activators; actives 1.8% (n = 340,000); AID 624297; further: % of control where 0% means no effect; nearly all actives have a fitted effect of over 55% in size
#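 Treated cells incubate 48 hr (37 C, 5% CO2), are stained 40 min with Hoechst, and nuclear fluorescence is enumerated; a rise in nuclei with high DNA signal marks re-replication.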
# MCF10A rereplic = induces DNA re-replication in MCF 10a normal breast cells | MCF 10A DNA re-replication, Hoechst nuclear intensity, 48 h | Potency, µM (highest dose often 46.1 µM), without a hit: top-dose activity, positive = re-replication, hits mostly activators | actives 2.9% (n = 350,000) | AID 624296; further: % of control where 0% means no effect; nearly all actives have a fitted effect of over 50% in size
# RORg inh = blocks mouse ROR gamma transcriptional activity; P51450; Drosophila S2 Gal4-RORgamma UAS-luciferase reporter, 20 h; Potency, µM (highest dose often 53.6 µM), inactives show at the top dose activity change, negative = inhibition, actives largely listed as inhibitors; actives 5.4% (n = 310,000); further: on the % scale 0 is the no-effect control and ±100 the full control effect; nearly all actives have a fitted effect of over 60% in size
# Target sequence (P51450 whole entry, looked up, the tested form may be a part): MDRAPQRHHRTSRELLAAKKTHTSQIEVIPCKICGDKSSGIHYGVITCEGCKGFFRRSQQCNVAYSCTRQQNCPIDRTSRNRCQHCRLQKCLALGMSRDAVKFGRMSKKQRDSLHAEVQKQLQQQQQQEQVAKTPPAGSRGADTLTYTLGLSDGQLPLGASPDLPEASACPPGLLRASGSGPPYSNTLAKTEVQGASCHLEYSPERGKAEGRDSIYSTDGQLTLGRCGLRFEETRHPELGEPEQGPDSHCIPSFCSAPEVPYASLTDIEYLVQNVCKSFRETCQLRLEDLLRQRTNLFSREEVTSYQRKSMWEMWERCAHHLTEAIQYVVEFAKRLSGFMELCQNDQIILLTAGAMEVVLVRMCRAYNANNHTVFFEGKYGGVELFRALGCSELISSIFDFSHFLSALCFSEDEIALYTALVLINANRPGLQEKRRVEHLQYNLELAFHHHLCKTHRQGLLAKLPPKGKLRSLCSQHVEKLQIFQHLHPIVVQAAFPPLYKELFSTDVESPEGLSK
#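 Stable Schneider cell line, Gal4 DNA-binding domain fused to ROR gamma, UAS-luciferase. Cmpd 1 hr RT → CuSO4 700 uM final → 20 hr RT → luciferase reagent 10 min → luminescence.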
# KB-V1 cytotox = kills drug-selected multidrug resistant KB-V1 cells; Potency, µM (doses to about 46.1 µM), most hits filed as cytotoxic; KB-V1 MDR cells viability, CellTiter-Glo, 72 h; AID 1347076; actives 3.4% (n = 400,000); further: on the % scale 0 is the no-effect control and ±100 the full control effect; nearly all actives have a fitted effect of over 60% in size
#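 Drug-selected KB-V1 cells, grown in DMEM lacking phenol red with 10% FBS, receive compound titrations; after three days at 37 degrees C, surviving cell ATP is quantified by CellTiter-Glo luminescence and responses normalized and curve-fitted.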
# Active calls of the source: *; i = inactive; ? = inconclusive; . = no result given; [ ] = dose if it differs, or a comment. This is a sample that favours compounds with a hit; in the whole collection about 10% have one here. The call rests on the fitted dose curve; in most records, active means well fitted curve in the direction sought with a large enough effect; inconclusive means small, poorly fitted or top-dose-only effect, or another doubt; inactive means no such curve, though single readings can be large; an effect the other way counts as inactive or inconclusive. Potency means the concentration at half of the fitted maximal effect.
SMILES,VP16 counter,KB-3-1 cytotox,SW480 rerep,MCF10A rereplic,RORg inh,KB-V1 cytotox
Cc1ccc(S(=O)(=O)N(C)C)cc1NC(=S)N1CCc2ccccc21,0%,i,5%,16%,10µM*,i
CCOC(=O)c1ccc(NC(=S)N(CCN(C)C)C(C)c2ccncc2)cc1 (stereo not drawn),1%,i,-8%,7%,0%,i
Cc1ccc(C2(C(=O)N3CCC(n4nc(-c5ccccc5)oc4=O)CC3)CC2)cc1,-6%,i,-27%,21µM*,-21%,i
Cc1ccc(-c2csc(NCCn3c(-c4ccncc4)nc4ccccc43)n2)cc1,-8%,?,0%,2%,-12%,21µM*
C=CCNc1nc(Nc2ccc(OC)c(OC)c2)c2sc(-c3ccccc3)cc2n1,.,2.1µM*,.,.,.,?
CCCC[C@]12Cc3ccccc3[C@H](O1)C1=C(O2)C(=O)c2ccccc2C1=O,-9%[10 µM],.,.,.,-3%[10 µM],.
O=[N+]([O-])c1ccc(N2CCCC2)cc1NC(c1ccccc1)c1ccccc1,-10%,i,-4%,4%,0%,i
O=C(/C=C/c1cccs1)Nc1nccs1,5%,i,3%,?,-8%,i
CN(Cc1ccccc1)S(=O)(=O)c1ccc(C(=O)Nc2nnc(C3CC3)o2)cc1,0.56µM*,?,?,2%,0.28µM*,?
COc1cccc(CNS(=O)(=O)c2cc3[nH]c(=O)c(=O)[nH]c3cc2C)c1,.,i,.,.,.,i
Cc1cc(C)n2nc(CNC(=O)c3ccccc3Cl)nc2n1,.,i,.,.,.,i
CC1CCCC(NC(=O)CSc2ccc(F)cc2)C1C (stereo not drawn),-20%,i,-19%,2%,-8%,i
CCNC(=O)c1ccc(C)c(-n2c(C)nc3cccnc32)c1,.,i,.,.,.,i
CCN1CCN(Cc2c(O)ccc3c2O/C(=C\C=C\c2ccccc2)C3=O)CC1,-21%,16µM*,?,?,32%,?
Cc1ccc(Cl)cc1N1CCN(C(c2ccc(F)cc2)c2nnc(-c3ccccc3)o2)CC1 (stereo not drawn),.,i,.,.,.,i
Cc1ccc(CCNC(=O)c2cn(C)c3ccc(S(=O)(=O)N4CCCCC4)cc3c2=O)cc1,.,?,.,.,.,i
CN(C)CCN(C(=O)c1ccccc1Cl)c1nc2c(Cl)cccc2s1,-6%,i,?,?,-2%,23µM*
CN(c1ncnc2onc(-c3cccc(Cl)c3)c12)C1CCCCC1,.,i,.,.,.,i
Cc1cccc(NC(=O)c2ccc(OCC3CCCO3)cc2)c1C (stereo not drawn),-5%,i,2%,8%,20%,21µM*
CCCCNc1nc(-c2ccccc2)c(C(=O)OCC)cc1C#N,0%,?,?,?,24%,18µM*
CCOc1ccc(/C=N/NC(=O)c2nnn(-c3nonc3N)c2-c2ccc(OCC)cc2)cc1,?,i,1%,0%,?,?
CSc1cccc(NC(=O)/C=C/c2ccccc2)c1,1%,i,-3%,19%,?,i
O=C(COc1cccc2ccccc12)NNC(=O)c1cnccn1,?,i,0%,11%,13µM*,?
Cc1nc2c(-c3ccccc3)c(C)[nH]n2c(=O)c1Cc1ccccc1,7.1µM*,?,?,?,2.8µM*,?
